IMPase inh: qHTS Assay for Identifying the Cell-Membrane Permeable IMPase Inhibitors; inhibition (IP1 accumulation), % at 46.1 µM; 120,000 tested, under 10 active; Inositol monophosphatase 1 (Rattus norvegicus), P97697; CHO-M1 cells, IP1 accumulation, HTRF TR-FRET ratio; active means well fitted curve in the direction sought with a large enough effect in the signal ratio, not every such curve was filed as active; inconclusive means small, poorly fitted or top-dose-only effect, or a change in a side signal; inactive means no such curve, though single readings can be large or run the other way; the % refers to the signal ratio;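 further: cells stimulated with carbachol in lithium chloride buffer; plate controls were DMSO basal wells for no effect and reference inhibitor wells for full effect; higher means more IMPase inhibition seen as more IP1 and lower FRET ratio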
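CHO-M1, 2000 cells/well, cultured 16–30 h; cpd up to 46 uM; carbachol (50 uM solution, stimulation buffer w/ 50 mM LiCl, pH 7.4), 30 min 37C; IP-One TR-FRET, 10 min RT; Ex 320/Em 665, 620; Hill-fit AC50.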
PNC assembly inh: High Content Assay for Compounds that inhibit the Assembly of the Perinucleolar Compartment; PC3M PTB-GFP, PNC prevalence imaging, 16 h; active compounds read low; activity change (PNC), negative = inhibition, % at 10 µM; 140,000 compounds, 3.1% hits;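 active means readout at or below -70, meaning at least 70% loss of cells showing the perinucleolar compartment, a nuclear body marking cancer cells; inconclusive means readout between -30 and a set limit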;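 further: plate controls were DMSO wells for no effect and camptothecin positive control wells for full effect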
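PC3M cells stably expressing PTB-GFP, 750–1000 cells/well, treated 16 h at 37 °C with compound (23 nl of library stock), in duplicate. After paraformaldehyde fixation and Hoechst stain, imaged at 20x; PNC prevalence scored by image analysis.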
IMPase Li inh: qHTS Assay for Identifying the Cell-Membrane Permeable IMPase Inhibitors: Potentiation with Lithium; CHO-M1 cells, IP1 TR-FRET (IP-One), carbachol + lithium; Potency, µM (doses to about 59.4 µM), inactives show top-dose activity, negative = IMPase inhibition, most hits filed as inhibitors; 210,000 compounds, 0.35% hits; AID 1457, 2008;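 further: IP1 builds up when IMPase is blocked and the TR-FRET signal falls; potency means the concentration at half of the fitted maximal effect; plate controls were basal vehicle for no effect and high inhibitor control for full effect; nearly all actives have a fitted effect of over 50% in size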
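CHO-M1, 2000 cells/well, 16–30 h culture; cpd + low Li+, 30 min 37C; lysis with d2-IP1/Eu-anti-IP1 Ab, 10 min RT; TR-FRET 665/620 ratio and 620 channel; AC50 via Hill.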
ALOX12 inhib: qHTS Assay for Inhibitors of 12-hLO (12-human lipoxygenase) | Polyunsaturated fatty acid lipoxygenase ALOX12 (Homo sapiens), P18054 | purified 12-hLO, xylenol orange hydroperoxide absorbance | Potency, µM (doses to about 57.1 µM), without a hit: top-dose activity change, negative = inhibition, hits mostly inhibitors | 150,000 compounds, 0.12% hits | AID 1452, 2008; further: potency means the concentration at half of the fitted maximal effect; nearly all actives have a fitted effect of over 55% in size
Target sequence (P18054 whole entry, looked up): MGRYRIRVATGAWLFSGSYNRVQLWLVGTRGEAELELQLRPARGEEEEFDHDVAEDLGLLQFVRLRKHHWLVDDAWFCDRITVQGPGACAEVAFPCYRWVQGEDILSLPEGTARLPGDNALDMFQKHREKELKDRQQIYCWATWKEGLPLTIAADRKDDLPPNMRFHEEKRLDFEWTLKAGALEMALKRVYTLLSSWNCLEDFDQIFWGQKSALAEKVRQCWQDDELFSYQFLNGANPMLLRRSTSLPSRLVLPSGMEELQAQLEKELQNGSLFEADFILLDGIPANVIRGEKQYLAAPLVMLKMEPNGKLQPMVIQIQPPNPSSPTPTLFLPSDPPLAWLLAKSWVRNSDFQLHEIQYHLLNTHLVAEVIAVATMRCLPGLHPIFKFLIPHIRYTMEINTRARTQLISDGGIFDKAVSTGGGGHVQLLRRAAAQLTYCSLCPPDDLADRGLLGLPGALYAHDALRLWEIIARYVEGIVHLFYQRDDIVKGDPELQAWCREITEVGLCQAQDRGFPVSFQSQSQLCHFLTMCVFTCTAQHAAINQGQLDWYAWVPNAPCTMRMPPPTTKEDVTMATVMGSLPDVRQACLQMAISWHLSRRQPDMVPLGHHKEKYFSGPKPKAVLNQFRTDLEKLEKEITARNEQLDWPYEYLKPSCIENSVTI
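Xylenol orange chromogenic assay: hydroperoxide from 12hLO oxidises Fe(II), giving red-shifted Fe(III)-XO absorbance. Conditions: 150 nM enzyme, 40 uM arachidonic acid, 25 mM Hepes pH 7.0, 0.01% Triton X-100, 30 min, room temperature.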
ALOX15B inhib: qHTS Assay for Inhibitors of 15-hLO-2 (15-human lipoxygenase 2); purified 15hLO-2, xylenol orange hydroperoxide absorbance; Polyunsaturated fatty acid lipoxygenase ALOX15B (Homo sapiens), O15296; 110,000 compounds, 0.56% hits; Potency, µM (top dose mostly 57.1 µM), inactives show at the top dose activity change, negative = inhibition, usual class: inhibitors; further: potency means the concentration at half of the fitted maximal effect; nearly all actives have a fitted effect of over 60% in size
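Purified human 15hLO-2 (50 nM final) preincubated with compounds 15 min at room temperature in 25 mM Hepes pH 7.5, 0.01% Triton X-100, then 45 uM arachidonic acid added for 90 min; hydroperoxide detected via ferrous/xylenol orange, 573/405 nm absorbance ratio.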
HPGD inh: qHTS Assay for Inhibitors of HPGD (15-Hydroxyprostaglandin Dehydrogenase); 15-hydroxyprostaglandin dehydrogenase [NAD(+)] (Homo sapiens), P15428; Potency, µM, inactives show at the top dose activity change, negative = inhibition, usual class: inhibitors; 150,000 compounds, 4.3% hits; purified HPGD, NADH fluorescence kinetic, PGE2 substrate; active means well fitted inhibition curve with a large enough effect, not every such curve was filed as active; inconclusive means small, poorly fitted or top-dose-only effect, or another doubt; inactive means no such curve, though single readings can be large or run the other way; further: potency means the concentration at half of the fitted maximal effect
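20 nM HPGD preincubated 15 min at room temperature with compound in 50 mM Tris-HCl pH 8, 0.01% Tween 20. Started with 1 mM NAD+ and 30 uM prostaglandin E2; NADH fluorescence (360/450 nm) read 5 times over 30-s intervals, last minus first.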
An asterisk follows results filed as active; ? = inconclusive; · = no result given; [ ] = another dose, or the depositor's remark. This is a sample that favours compounds with a hit; in the whole collection about 5.3% have one here. Unless noted, the call rests on the fitted dose curve; in most records, active means well fitted curve in the direction sought with a large enough effect; inconclusive means small, poorly fitted or top-dose-only effect, or another doubt; inactive means no such curve, though single readings can be large; an effect the other way counts as inactive or inconclusive. Unless noted, on the % scale 0 is the no-effect control and ±100 the full control effect.

SMILES	IMPase inh	PNC assembly inh	IMPase Li inh	ALOX12 inhib	ALOX15B inhib	HPGD inh
Cc1oc(-c2ccccc2)nc1CSc1nc2c(c(=O)[nH]1)CCC2	·	?	-6%	5%	·	4.5µM*
O=C(O)C1CCC(Cn2c(SCc3cc(=O)n4cc(Br)ccc4n3)nc3ccsc3c2=O)CC1 (stereo not drawn)	·	·	10µM*	·	·	·
CCOC(=O)c1sc2nc(C)nc(SCC(=O)NC(C)CCc3ccccc3)c2c1C (stereo not drawn)	·	15	10µM*	-9%	·	-4%
COC(=O)CCCC(=O)NC(C)c1cnn(-c2ccccc2C)c1C (stereo not drawn)	·	·	-1%	·	·	·
CCOc1ccc(OCC)c(Nc2cc(C)nc3nc(C)nn23)c1	·	29	4%	-2%	·	0.5µM*
Cc1cc(C2C(C#N)=C(N)SC(N)=C2C#N)c(C)s1	?	28	-28%[38.3 µM]	-19%	?	20µM*
COCCNC(=O)/C(C#N)=C/C(C)=C/c1ccccc1	·	-10	6%	-2%	·	-21%
Cc1ccc(N2C(=O)CN(Cc3cccs3)C2=S)cc1C	·	·	4%	·	·	·
CCC1(C(=O)c2ccc(Cl)cc2)C2c3ccccc3OC(=O)C21C(=O)Nc1ccccc1 (stereo not drawn)	16	-11	13%	-12%	·	0%
CCn1cc(/C=N\NC(=O)Cc2ccc(Cl)cc2)cn1	·	-99*	-10%	-4%	·	-4%
COc1ccc(-c2cnn3c(N)c(S(=O)(=O)c4ccccc4)cnc23)cc1	7	13	1%	3%	1%	20µM*
O=C(/C=C/c1ccco1)Nc1ccccc1C(=O)O	·	·	-5%	·	·	·
CC(C)Cc1nnc(NC(=O)Cc2cccs2)s1	·	·	-8%	·	·	·
Brc1cccc(-c2nnc(CN3CCN(c4ccccn4)CC3)o2)c1	-6	·	·	·	·	·
Cc1c(NS(=O)(=O)c2ccccc2)cc(Cl)c(O)c1C	-3	-8	15%[38.3 µM]	-4%	2%[2.29 µM]	32µM*
O=C(NCc1ccco1)c1cc(-c2ccccc2)nc2ccccc12	11	-4	17%[38.3 µM]	7%	15%	-8%
CCn1c(SCC(=O)NC2CCCCC2)nnc1-c1cc2cccc(OC)c2o1	-16	-20	-5%[38.3 µM]	0%	3%	20µM*
O=C(c1ccc(C(=O)N2CCOCC2)s1)N1CCOCC1	1	-16	25%[38.3 µM]	-3%	-3%	20µM*
CN(C(=O)CSc1nc2c(cnn2-c2ccccc2)c(=O)[nH]1)C1CCS(=O)(=O)C1 (stereo not drawn)	·	·	2%	·	·	·
Cc1ccc(S(=O)(=O)N2c3ccccc3OCC2c2ccccc2)cc1 (stereo not drawn)	2	-100*	14%	-1%	·	-10%
COc1cc(/C=N/O)c(Br)cc1OCC(=O)Nc1ccccc1C	·	-84*	2%	3%	·	?
CC(=O)Oc1ccc(N2C(=O)C3C4C=CC(CC4)C3C2=O)cc1[N+](=O)[O-] (stereo not drawn)	·	·	-8%	·	·	·
CCCS(=O)(=O)N1CCN=C1SCc1cccc(C)c1	·	·	5%	·	·	·
O=C1c2ccccc2S(=O)(=O)N1CC1CC(c2ccc(Cl)cc2)=NO1 (stereo not drawn)	·	56	3%	0%	·	18µM*
CCOC(=O)c1cc(OC(=O)c2cc(OC)cc(OC)c2)n(-c2ccccc2)n1	1	·	·	·	·	·
SMILES	IMPase inh	PNC assembly inh	IMPase Li inh	ALOX12 inhib	ALOX15B inhib	HPGD inh
Cc1nnc(C)n1/N=C/C=C/c1ccccc1	-6	60	8%[38.3 µM]	-2%	-4%	-14%
O=C(c1cc2c(s1)CCCC2)N1CCN(c2ccccc2)CC1	·	·	9%	·	·	·
COc1cccc(Nc2n[nH]c(=S)s2)c1	11	?	7%	-14%	·	10µM*
S=c1[nH]nc(COc2ccccc2)n1/N=C/c1cccs1	4	?	-14%	-12%	·	14µM*
COc1ccc(OC)c(NC(=O)c2cc(-c3cc(Cl)ccc3O)n[nH]2)c1	13	-16	17%[38.3 µM]	-11%	-7%	?
CN(C)S(=O)(=O)N(CC(=O)NCCSCc1c(F)cccc1Cl)c1ccccc1	-1	·	·	·	·	·
O=C(CSc1nncc2ccccc12)N1CCOCC1	4	17	-9%[38.3 µM]	-8%	-1%	28µM*
CC1CCCN(S(=O)(=O)c2ccccc2[N+](=O)[O-])C1 (stereo not drawn)	·	?	0%	1%	·	-10%
Cc1cc(SCC(=O)O)nc2ccccc12	·	·	-1%	·	·	·
O=C(CSc1nnc(-c2ccccc2Br)o1)N1CCc2ccccc2C1	3	-22	6%[38.3 µM]	-4%	-5%	25µM*
O=C(Nc1ccc(Br)c(Cl)c1)c1ccco1	1	?	8%[38.3 µM]	?	5%[2.29 µM]	22µM*
O=C(NC(=S)N(Cc1ccccc1)c1ccccn1)C1CCCCC1	·	-103*	6%	-20%	·	?
CCN1CCN(C(c2cccc(OC)c2)c2sc3nc(C)nn3c2O)CC1 (stereo not drawn)	-4	?	-4%	2%	·	-6%
CN1CCC(OC(=O)c2cccc(Cl)c2)CC1	·	·	20%	·	·	·
CN(C)S(=O)(=O)Nc1ccc(NS(=O)(=O)N(C)C)c(S(=O)(=O)c2ccccc2)c1	-7	11	-1%[38.3 µM]	-3%	-7%	-12%
Cc1ccc(S(=O)(=O)Nc2cccc3cccnc23)cc1	-1	?	5%[38.3 µM]	9%	42%	-26%
